Results published in PubChem BioAssay (NCI).
Compounds without any hit were thinned out: in the full panel of roughly 83,000, 20% have a hit.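 The endpoint reported here, percent growth, reads 100 for growth as untreated, 0 for no net growth and -100 for all cells dead.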 Unmarked numbers belong to inactive results. Active and inactive are the calls of the source.

These molecules were tested on SNB-75 CNS (assay: NCI-60 one-dose screen, 48 h (100 = growth as untreated, 0 = no growth, -100 = all killed)). Details: 10 µM unless noted.
Method: Growth inhibition of the SNB-75 human tumor cell line is measured as a screen for anti-cancer activity. Cells are grown in 96 well plates and exposed to the test compound for 48 hours. Compounds are tested at a single concentration, which is 10^-5 M for most compounds. The reported endpoint is percent growth (GI% or GIPRCNT), where numbers from 0 - 100% represent growth inhibition, and numbers from -100% - 0 represent cell death. For example, a value of 40 represents 60% growth inhibition. A value of 0 means no net growth occurred over the course of the experiment. A value of -40 indicates 40% of cells at the beginning of the experiment died by the end of the experiment. A value of -100 means all cells are dead at the end of the experiment.
NCI-60 Human Tumor Cell Lines Screen was performed using the standard one-dose NCI protocol, which is described in more detail at https://dtp.cancer.gov/discovery_development/nci-60/default.htm.
Compounds with GIPRCNT values below 10 were considered active. Activity score was based on GIPRCNT using the following formula: […]
Score is 0 for GIPRCNT values of 100 or above, 50 for GIPRCNT values of 0, and 100 for GIPRCNT values of -100.

Compared with `Cc1ccccc1-c1cc(-c2ccc(Br)s2)[nH]c(=O)c1C#N`, `O=c1oc2ccccc2cc1-c1csc(N=Nc2c(O)[nH]c3ccc(Br)cc23)n1` is lower in growth: 92.3% for the first, 86.2% for the second.

Going from `O=C(COc1ccc(/C=C2\CSc3ccccc3C2=O)cc1)c1ccc(Cl)cc1` to `O=C(NCc1ccc(F)cc1)C1CN(c2ccc(Cl)cc2)N(c2ccc(Cl)cc2)C1=O` (stereo not given), the growth falls from 108% to 36.7%.

First: COc1c(Cl)ccc2c(-c3nc4cc(Cl)c(F)cc4s3)cc(=O)oc12
Second: Cc1cc(Cl)c2c(Cl)ccc(Cl)c2n1
The growth of the first is lower: 69.3% for the first, 95.5% for the second.

Compared with `COc1cc(-c2ccc3cc(OC)c(OC)c(OC)c3c2)cc(OC)c1OC`, `COc1cc2nc(SCc3cc(OC)c(OC)c(OC)c3)n(-c3ccccc3OC)c(=O)c2cc1OC` is higher in growth: 49.1% for the first, 62.8% for the second.

First: COc1ccc(/C=C2\SC(=O)N(CN3CCN(c4cc5c(cc4F)c(=O)c(C(=O)O)cn5C4CC4)CC3)C2=O)cc1
Second: Cn1c(=O)c2c(-c3ccccc3F)n(-c3ccc4c(c3)OCO4)cc2n(C)c1=O
The growth of the first is higher: 85.1% for the first, 80.9% for the second.

Going from `Oc1ccc2ccccc2c1C1NN=C(c2ccccc2)S1` (stereo not given) to `COc1nc2c(cc1S(=O)(=O)c1ccccc1)CCc1c-2cnn1-c1ccccc1`, the growth rises from 41.8% to 65.8%.

First: COc1ccc(OC)c(/C=C2\Oc3cc(O)ccc3C2=O)c1
Second: COc1cc(/C=C2\C(=O)Nc3ccccc32)cc(OC)c1O
The growth of the first is higher: 88.6% for the first, 23.1% for the second.

First: COc1cc(/C=C/C(=O)C(=Cc2ccc(F)c(F)c2)C(=O)/C=C/c2ccc(O)c(OC)c2)ccc1O
Second: Cc1ccc(S(=O)(=O)N2CCc3ccc(O)c4c3C2Cc2cc(Cl)ccc2-4)cc1 (stereo not given)
The growth of the first is lower: 38.3% for the first, 48.7% for the second.

First: Cc1cc(=O)c2c(C)ccc(C)c2[nH]1
Second: COc1ccc2c(c1)c(=O)oc1c(C)c(OCC(C)=O)ccc12
The growth of the first is lower: 101% for the first, 108% for the second.

Going from `O=S(=O)(Nc1ncccn1)c1ccc(Nc2ccc3nnc(-c4ccncc4)n3n2)cc1` to `NC1=NC(c2ccccc2OS(=O)(=O)c2ccc(Br)cc2)n2c(nc3ccccc32)N1` (stereo not given), the growth falls from 86.9% to 80.2%.

Going from `NC(=O)c1nc2c([nH]c1=O)CCCC2` to `C[C@@H](Oc1cc(-c2cnn(C3CC4(CCCNC4)C3)c2)cnc1N)c1c(Cl)ccc(F)c1Cl` (stereo not given in full), the growth falls from 89.6% to 10.3%.

Going from `COc1ccc2nc(-n3nc(C)cc3C)c(-n3nc(C)cc3C)nc2c1` to `Cc1nc2ccc(Cl)cc2n1C`, the growth falls from 116% to 103%.

Going from `CC(C)OC1=C(Cl)C(=O)c2ccccc2C1=O` to `O=C1c2cc(S(=O)(=O)O)ccc2C(=O)c2c1cccc2[N+](=O)[O-]`, the growth rises from 75.8% to 110%.

Going from `COc1ccc(/C=N/OCC(O)CN2CCC(O)CC2)cc1OC1CCCC1` (stereo not given) to `COc1ccc(OC)c2ncccc12`, the growth rises from 80% to 88.6%.

First: O=C1c2ccccc2-c2cn(Cc3ccccc3)c3cccc(c23)C1c1cccnc1 (stereo not given)
Second: Cn1c2c(cc(S(=O)(=O)c3ccccc3)c1=O)CCc1c-2cnn1-c1cccc(Cl)c1
The growth of the first is lower: 23.2% for the first, 76.4% for the second.

Going from `Clc1ccc(C2=Nc3cccc4cccc(c34)N2)cc1Cl` to `CN(C)c1ccc(/C=C(\C#N)c2cc3ccccc3n2C)cc1`, the growth falls from 77.5% to 20.8%.

`C=C(C)CCCC(C)CC#N` (stereo not given) showed a growth of 91.3%.

With `CN([N-]C(=O)CC(=O)[N-]N(C)C(=S)c1ccccc1)C(=S)c1ccccc1.[Cu+2]` the growth was -96.8% (active).
For `COc1cc(/C=N/NC(=O)c2cnn3c2NC(c2ccccc2)C3)ccc1OC1CCCC1` (stereo not given), the growth was -13.7% (active).
`COC(=O)c1c2c(c(C)[n+]([O-])c1C)C(=O)C(NCc1ccc(O)cc1)=CC2=O` was tested, and the growth was -29.5% (active).
For `CCCOC(=O)c1ccc2c(c1)[N+](=O)C(C(=O)c1ccccc1)=C(C(F)(F)F)[N+]2=O`, the growth was -98.5% (active).
For `O=S(=O)(Nc1ccccc1Cl)c1ccc(-c2cnc(C3CC3)o2)cc1`, the growth was -13.4% (active).
`c1ccc(-c2n(Cc3ccc4ccccc4n3)c3ccccc3[n+]2Cc2ccc3ccccc3n2)cc1` was tested, and the growth was -21.5% (active).
With `Cc1nc2cc(Nc3nc(Nc4ccc(F)cc4)nc(N4CCCC4)n3)ccc2n1Cc1ccccc1` the growth was -15.1% (active).
